Results taken from the supplement of paper PMC11732987, “Enantioselective OTUD7B fragment discovery through chemoproteomics screening and high-throughput optimisation” (Communications Chemistry, 2025).

Tests used:
Assay in all cases: log2 ratio of Biotin-Ahx-Ub-VS probe labelling (fragment/DMSO); higher = less target engagement (more negative = stronger competition), active = hit call of the paper (q ≤ 0.05, log2 ratio ≤ -1)
Settings in all cases: compound concentration: 200 uM; treatment time: 3 h
[1] = target: T1, USP19 (UniProt O94966)
T1 sequence (whole entry): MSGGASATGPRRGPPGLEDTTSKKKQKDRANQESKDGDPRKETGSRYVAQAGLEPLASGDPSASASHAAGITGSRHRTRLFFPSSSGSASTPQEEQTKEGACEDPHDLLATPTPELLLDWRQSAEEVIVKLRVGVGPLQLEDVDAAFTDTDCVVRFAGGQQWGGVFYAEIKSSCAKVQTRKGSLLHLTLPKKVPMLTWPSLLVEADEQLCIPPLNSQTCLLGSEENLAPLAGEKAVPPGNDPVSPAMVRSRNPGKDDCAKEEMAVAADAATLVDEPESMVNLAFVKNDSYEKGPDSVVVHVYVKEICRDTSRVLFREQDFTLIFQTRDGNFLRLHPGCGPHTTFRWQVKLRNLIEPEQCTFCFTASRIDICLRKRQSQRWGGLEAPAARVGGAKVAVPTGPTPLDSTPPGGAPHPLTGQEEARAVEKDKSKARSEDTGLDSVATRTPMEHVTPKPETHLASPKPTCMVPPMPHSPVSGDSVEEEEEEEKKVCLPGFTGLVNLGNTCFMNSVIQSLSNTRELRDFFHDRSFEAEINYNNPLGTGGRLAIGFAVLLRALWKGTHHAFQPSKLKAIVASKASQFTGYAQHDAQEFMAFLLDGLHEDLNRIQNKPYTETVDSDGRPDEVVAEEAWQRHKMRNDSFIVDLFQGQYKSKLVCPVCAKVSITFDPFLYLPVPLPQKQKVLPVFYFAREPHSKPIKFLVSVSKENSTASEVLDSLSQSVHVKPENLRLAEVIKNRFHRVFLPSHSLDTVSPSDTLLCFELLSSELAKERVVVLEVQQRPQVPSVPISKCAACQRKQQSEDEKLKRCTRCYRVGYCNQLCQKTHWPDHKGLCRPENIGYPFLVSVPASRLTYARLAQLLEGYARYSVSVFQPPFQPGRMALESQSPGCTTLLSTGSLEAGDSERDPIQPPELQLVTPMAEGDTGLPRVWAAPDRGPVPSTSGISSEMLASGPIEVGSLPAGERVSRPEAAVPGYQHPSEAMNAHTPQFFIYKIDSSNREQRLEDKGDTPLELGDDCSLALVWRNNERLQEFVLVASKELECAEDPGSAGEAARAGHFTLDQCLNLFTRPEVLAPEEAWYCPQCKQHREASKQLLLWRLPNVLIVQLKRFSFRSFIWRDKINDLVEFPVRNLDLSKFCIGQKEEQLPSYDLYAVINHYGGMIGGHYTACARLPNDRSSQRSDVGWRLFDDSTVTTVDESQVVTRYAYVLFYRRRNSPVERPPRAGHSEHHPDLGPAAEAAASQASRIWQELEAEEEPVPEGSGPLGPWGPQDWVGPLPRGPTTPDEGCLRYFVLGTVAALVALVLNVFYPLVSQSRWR
Outline: (§1)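 HEK293T lysate, 495 µg per sample in Tris/CHAPS/IGEPAL buffer with protease inhibitors, was treated in triplicate with fragment at 200 µM or vehicle for 3 h and then with Biotin-Ahx-Ub-VS at 0.5 µM final for 1 h. Labelled DUBs were NeutrAvidin-enriched, digested with LysC and trypsin, and run by diaPASEF LC-MS/MS. Spectronaut label-free quantities were global-median-normalised, and values are average log2 fragment/vehicle ratios by unpaired t-test on proteins with ≥2 unique peptides.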

[2] = target: USP24 (UniProt Q9UPU5)
USP24, sequence (Q9UPU5 whole entry): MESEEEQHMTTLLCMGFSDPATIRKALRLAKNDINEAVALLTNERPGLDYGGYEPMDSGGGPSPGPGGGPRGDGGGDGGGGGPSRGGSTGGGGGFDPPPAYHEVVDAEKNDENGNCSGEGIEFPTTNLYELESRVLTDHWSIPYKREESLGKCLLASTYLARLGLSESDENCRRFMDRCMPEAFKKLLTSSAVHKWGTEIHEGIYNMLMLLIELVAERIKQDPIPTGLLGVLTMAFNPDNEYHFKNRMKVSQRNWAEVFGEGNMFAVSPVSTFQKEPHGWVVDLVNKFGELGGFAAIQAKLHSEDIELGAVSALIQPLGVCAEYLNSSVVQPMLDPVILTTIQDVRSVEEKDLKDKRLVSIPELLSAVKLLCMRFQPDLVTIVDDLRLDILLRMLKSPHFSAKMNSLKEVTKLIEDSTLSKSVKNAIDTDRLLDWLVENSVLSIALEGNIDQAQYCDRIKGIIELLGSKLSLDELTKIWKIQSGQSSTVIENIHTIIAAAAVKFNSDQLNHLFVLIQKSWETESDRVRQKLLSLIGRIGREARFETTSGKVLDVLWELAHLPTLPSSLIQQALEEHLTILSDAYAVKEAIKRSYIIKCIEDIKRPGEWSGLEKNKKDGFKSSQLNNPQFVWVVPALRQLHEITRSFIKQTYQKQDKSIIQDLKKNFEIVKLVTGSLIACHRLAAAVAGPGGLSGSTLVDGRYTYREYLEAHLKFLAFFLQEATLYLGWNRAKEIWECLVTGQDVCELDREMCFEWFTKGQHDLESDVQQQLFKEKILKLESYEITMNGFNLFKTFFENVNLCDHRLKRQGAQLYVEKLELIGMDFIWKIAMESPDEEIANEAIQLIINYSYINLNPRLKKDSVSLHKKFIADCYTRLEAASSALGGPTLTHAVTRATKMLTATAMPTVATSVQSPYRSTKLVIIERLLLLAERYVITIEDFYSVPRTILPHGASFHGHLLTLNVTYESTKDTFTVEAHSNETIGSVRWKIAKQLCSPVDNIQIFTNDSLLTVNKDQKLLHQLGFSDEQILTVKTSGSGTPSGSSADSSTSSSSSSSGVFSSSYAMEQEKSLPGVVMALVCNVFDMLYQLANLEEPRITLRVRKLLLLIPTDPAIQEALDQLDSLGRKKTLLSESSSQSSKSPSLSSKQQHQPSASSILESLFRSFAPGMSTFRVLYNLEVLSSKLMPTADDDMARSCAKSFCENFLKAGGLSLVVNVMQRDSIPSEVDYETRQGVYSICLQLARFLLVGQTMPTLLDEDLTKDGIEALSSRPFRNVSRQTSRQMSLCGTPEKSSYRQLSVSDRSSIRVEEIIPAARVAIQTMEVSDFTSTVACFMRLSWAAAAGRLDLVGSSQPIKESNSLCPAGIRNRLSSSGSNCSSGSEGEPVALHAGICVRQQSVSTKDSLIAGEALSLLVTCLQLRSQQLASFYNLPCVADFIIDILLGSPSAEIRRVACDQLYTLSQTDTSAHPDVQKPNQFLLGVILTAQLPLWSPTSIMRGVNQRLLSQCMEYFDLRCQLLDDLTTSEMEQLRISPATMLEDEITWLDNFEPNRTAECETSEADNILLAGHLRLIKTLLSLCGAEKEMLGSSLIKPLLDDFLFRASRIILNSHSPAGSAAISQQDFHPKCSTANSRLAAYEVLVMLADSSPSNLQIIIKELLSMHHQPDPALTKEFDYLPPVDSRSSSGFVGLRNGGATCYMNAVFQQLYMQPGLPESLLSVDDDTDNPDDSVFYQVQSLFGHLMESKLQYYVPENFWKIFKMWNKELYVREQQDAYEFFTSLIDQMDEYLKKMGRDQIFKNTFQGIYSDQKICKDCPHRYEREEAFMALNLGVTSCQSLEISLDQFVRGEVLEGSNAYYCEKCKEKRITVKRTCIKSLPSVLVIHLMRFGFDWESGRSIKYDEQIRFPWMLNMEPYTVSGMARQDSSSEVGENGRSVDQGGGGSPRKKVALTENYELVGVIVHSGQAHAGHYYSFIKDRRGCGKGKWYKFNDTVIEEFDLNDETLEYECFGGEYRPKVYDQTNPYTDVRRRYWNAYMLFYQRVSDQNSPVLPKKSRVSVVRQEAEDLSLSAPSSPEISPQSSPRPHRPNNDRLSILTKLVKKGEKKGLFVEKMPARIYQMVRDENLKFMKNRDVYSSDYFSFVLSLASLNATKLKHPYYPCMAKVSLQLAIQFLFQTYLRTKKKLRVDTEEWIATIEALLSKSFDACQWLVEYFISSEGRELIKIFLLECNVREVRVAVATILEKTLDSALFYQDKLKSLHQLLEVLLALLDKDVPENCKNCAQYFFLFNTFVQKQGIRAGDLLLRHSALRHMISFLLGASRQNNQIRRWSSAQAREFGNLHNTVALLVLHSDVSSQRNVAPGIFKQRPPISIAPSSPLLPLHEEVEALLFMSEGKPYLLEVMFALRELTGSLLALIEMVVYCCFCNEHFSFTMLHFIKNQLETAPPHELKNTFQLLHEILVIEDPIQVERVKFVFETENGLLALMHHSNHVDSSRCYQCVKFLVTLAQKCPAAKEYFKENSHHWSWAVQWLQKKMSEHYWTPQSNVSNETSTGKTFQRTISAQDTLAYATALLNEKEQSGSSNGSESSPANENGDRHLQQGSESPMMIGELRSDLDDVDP
Outline: as §1

[3] = target: T2, USP25 (UniProt Q9UHP3)
T2 sequence (whole entry): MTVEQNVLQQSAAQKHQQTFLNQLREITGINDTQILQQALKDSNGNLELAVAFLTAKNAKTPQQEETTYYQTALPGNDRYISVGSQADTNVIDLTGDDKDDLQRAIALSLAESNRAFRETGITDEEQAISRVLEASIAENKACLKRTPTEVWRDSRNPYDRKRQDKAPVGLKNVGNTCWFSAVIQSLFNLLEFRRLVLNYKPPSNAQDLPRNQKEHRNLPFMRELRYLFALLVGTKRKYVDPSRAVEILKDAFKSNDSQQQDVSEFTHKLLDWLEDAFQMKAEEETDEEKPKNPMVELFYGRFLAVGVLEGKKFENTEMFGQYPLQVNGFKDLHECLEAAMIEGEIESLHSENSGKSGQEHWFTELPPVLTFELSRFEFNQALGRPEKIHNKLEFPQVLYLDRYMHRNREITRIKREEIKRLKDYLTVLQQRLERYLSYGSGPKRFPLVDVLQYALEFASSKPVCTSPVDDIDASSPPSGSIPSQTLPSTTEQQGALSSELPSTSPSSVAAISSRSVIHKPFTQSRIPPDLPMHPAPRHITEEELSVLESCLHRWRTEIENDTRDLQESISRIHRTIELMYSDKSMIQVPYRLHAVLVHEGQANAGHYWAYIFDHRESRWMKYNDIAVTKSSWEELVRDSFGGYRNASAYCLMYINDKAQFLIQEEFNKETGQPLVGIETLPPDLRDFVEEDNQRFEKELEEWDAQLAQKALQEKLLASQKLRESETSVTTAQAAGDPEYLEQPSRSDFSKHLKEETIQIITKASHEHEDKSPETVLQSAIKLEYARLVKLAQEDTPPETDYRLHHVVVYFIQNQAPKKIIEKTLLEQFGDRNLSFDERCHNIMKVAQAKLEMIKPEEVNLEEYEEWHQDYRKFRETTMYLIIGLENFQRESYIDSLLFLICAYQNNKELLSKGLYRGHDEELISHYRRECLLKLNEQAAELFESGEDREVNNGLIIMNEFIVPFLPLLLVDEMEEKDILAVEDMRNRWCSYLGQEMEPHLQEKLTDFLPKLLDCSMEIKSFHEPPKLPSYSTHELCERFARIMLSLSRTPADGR
Outline: as §1

[4] = target: T3, USP28 (UniProt Q96RU2)
T3 sequence (whole entry): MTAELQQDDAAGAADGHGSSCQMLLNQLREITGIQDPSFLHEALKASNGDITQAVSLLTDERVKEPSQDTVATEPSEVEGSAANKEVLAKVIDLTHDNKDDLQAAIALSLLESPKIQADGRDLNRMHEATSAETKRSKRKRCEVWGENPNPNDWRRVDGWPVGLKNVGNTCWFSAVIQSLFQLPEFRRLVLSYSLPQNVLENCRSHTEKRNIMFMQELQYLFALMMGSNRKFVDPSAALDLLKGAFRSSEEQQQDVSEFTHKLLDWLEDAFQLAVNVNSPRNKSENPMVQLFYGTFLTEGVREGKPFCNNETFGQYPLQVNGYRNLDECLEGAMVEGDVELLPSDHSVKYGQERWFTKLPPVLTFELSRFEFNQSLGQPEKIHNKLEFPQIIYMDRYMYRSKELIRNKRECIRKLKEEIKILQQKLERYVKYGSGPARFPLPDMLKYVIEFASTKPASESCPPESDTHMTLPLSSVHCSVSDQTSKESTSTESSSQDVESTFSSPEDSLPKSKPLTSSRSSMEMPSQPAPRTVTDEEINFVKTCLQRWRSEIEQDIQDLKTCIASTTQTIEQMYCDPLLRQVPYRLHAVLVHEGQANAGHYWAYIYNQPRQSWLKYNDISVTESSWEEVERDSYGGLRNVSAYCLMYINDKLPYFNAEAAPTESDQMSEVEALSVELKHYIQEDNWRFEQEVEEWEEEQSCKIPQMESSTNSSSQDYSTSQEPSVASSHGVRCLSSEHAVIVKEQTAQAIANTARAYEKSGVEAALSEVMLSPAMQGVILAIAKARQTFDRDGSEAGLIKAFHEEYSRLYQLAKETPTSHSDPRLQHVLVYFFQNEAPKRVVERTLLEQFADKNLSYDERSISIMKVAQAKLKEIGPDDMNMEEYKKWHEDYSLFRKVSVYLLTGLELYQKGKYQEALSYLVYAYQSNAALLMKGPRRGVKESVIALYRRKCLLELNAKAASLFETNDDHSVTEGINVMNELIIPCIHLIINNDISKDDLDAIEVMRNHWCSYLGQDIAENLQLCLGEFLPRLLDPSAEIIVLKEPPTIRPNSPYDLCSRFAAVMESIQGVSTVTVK
Outline: as §1

Measured: log2 ratio of Biotin-Ahx-Ub-VS probe labelling

CN1c2ccccc2C(NC(=O)CCl)CS1(=O)=O (centres undefined)
inactive: [1] -0.159 | [2] -0.201 | [3] -0.52 | [4] -0.788
